A selection: hits, their analogues and other compounds. The true share with any hit is near 19%.
TDP1 cell noCPT = qHTS for Inhibitors of human tyrosyl-DNA phosphodiesterase 1 (TDP1): qHTS in cells in absence of CPT; Potency, µM (series often up to 46.2 µM), for inactives: at the highest dose activity change, negative = growth inhibition, usual class: inhibitors; 420,000 tested, 15% active; DT40 Tdp1-/- hTDP1 cells, no CPT, ATP luminescence, 48 h; also: nearly all actives have a fitted effect of over 55% in size
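Chicken DT40 Tdp1-/- cells stably complemented with human TDP1 were seeded at 400 cells/well with DMSO in place of 20 nM camptothecin. After compound pinning, cells grew at least 48 hr at 37 °C; viability read by CellTiter-Glo luminescence.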
HT1080-NT tox = qHTS for induction of synthetic lethality in tumor cells producing 2HG: qHTS for the HT-1080-NT fibrosarcoma cell line. Potency, µM (doses to about 46.1 µM), inactives show top-dose activity, negative = less viability, most hits filed as cytotoxic. HT-1080-NT fibrosarcoma viability, CellTiter-Glo ATP luminescence, 48 h. 360,000 tested, 1.6% active;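 also: NT is the 2HG producing partner of a matched IDH1 knockdown line; 0% = DMSO-treated cells and -100% = media-only wells without cells; nearly all actives have a fitted effect of over 55% in size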
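A 48-hour cytotoxicity screen used HT-1080-NT cells plated 2 hours before compound delivery. ATP-based CellTiter-Glo luminescence measured viability, normalized to DMSO and no-cell controls.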
KB-V1 MDR tox = qHTS assay for MDR1-selective chemotherapeutics: Primary screen using the drug-selected MDR subline cells KB-V1; KB-V1 MDR cells viability, CellTiter-Glo, 72 h; Potency, µM (top dose mostly 46.1 µM), usual class: cytotoxic; 400,000 tested, 3.4% active; also: nearly all actives have a fitted effect of over 60% in size
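KB-V1 MDR subline cells in DMEM (phenol-red free, 10% FBS) exposed to compounds in qHTS concentration series for 72 h at 37 degrees C. Viability read by CellTiter-Glo luminescence; concentration-effect curves fitted after normalization and correction.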
TDP1 cell CPT = qHTS for Inhibitors of human tyrosyl-DNA phosphodiesterase 1 (TDP1): qHTS in cells in presence of CPT. chicken DT40 Tdp1-/-;hTDP1 cells + 20 nM CPT, ATP luminescence, 48 h. Potency, µM (titrated, usually from 46.2 µM), for the others: top-dose activity change, negative = growth inhibition, most hits filed as inhibitors. 420,000 tested, 12% active. AID 686979, 2013; also: nearly all actives have a fitted effect of over 55% in size
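Chicken DT40 Tdp1-/- cells stably complemented with human TDP1 were seeded at 400 cells/well in medium containing 20 nM camptothecin, exposed to pin-transferred compounds, and grown at 37 °C for at least 48 hr. Viability was read as ATP luminescence.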
HT1080 IDH1KD tx = qHTS for induction of synthetic lethality in tumor cells producing 2HG: qHTS for the HT-1080-IDH1KD cell line; HT-1080 IDH1 knockdown viability, ATP luminescence, 48 h; Potency, µM (top dose mostly 46.1 µM), without a hit: at the top dose activity, negative = toxicity, actives largely listed as cytotoxic; 360,000 tested, 2% active; AID 686971, 2013;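 also: 0% = DMSO wells and -100% = cell-free medium wells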
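Cytotoxicity counter-line: IDH1KD HT-1080, 48 h, CellTiter-Glo. Curves classed by r2, magnitude and activity.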
KB-3-1 tox = qHTS assay for MDR1-selective chemotherapeutics: Primary screen using the parental adenocarcinoma cell KB-3-1; KB-3-1 viability, CellTiter-Glo ATP luminescence, 72 h; Potency, µM (top dose mostly 46.1 µM), usual class: cytotoxic; 400,000 tested, 1.4% active; AID 1347075, 2019; also: nearly all actives have a fitted effect of over 60% in size
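Multi-concentration cytotoxicity screen in KB-3-1 cells grown in DMEM lacking phenol red with 10% FBS. After 72 h at 37 °C with compound, ATP-dependent luminescence was recorded.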
An asterisk follows results filed as active; i = inactive; ? = inconclusive; nt = no result shown. Calls follow the shape of the dose curve; as a rule, active = well fitted curve in the direction sought with a large enough effect; inconclusive = small, poorly fitted or top-dose-only effect, or another doubt; inactive = no such curve, though single readings can be large; an effect the other way counts as inactive or inconclusive. Unless noted, % is scaled to controls: 0 for no effect and ±100 for the full control effect; potency is read from the fitted curve at half-maximal effect.

SMILES	TDP1 cell noCPT	HT1080-NT tox	KB-V1 MDR tox	TDP1 cell CPT	HT1080 IDH1KD tx	KB-3-1 tox
Cn1c(=O)c2c(SCC(=O)Nc3ccc4c(c3)OCCO4)nc(CC(C)(C)C)nc2n(C)c1=O	?	-1%	i	26µM*	1%	i
CCCSC1=N/C(=C\c2ccc([N+](=O)[O-])o2)C(=O)S1	?	6%	i	21µM*	0%	i
CCOC(=O)c1c(S(=O)(=O)NCC(=O)N(C)c2ccc(C)cc2)c(C)n(C)c1C	-14%	nt	?	-26%	nt	i
O=C1C2CC=CCC2C(=O)N1c1ccc(NCCc2ccccc2F)c([N+](=O)[O-])c1 (stereo unspecified)	?	-2%	?	?	0%	i
NCCCn1c(C(=O)c2ccc(Cl)cc2)c2ccc(C(F)(F)F)cc2[n+]1[O-]	?	-1%	i	?	-14%	i
O=C1C2CC=CCC2C(=O)N1c1ccc(NCCc2ccccc2)c([N+](=O)[O-])c1 (stereo unspecified)	23µM*	5%	i	?	-1%	i
COc1ccc(-c2oc3ccc(N4CCOCC4)cc3c2C#CC2(O)CCCCC2)cc1	16µM*	?	i	?	21µM*	21µM*
CC1CCN(C(=O)Cn2c(-c3cccs3)cc3cc(Cl)ccc32)CC1	?	nt	i	16µM*	nt	i
Cc1nn(-c2ccccc2)c2c1N(CC(=O)N1CCN(c3ccc(F)cc3)CC1)C(=O)CS2	21µM*	nt	i	?	nt	i
COC(=O)c1ccc(Cl)cc1NC(=O)NCc1c(-n2cccc2)sc2c1CCCC2	?	nt	i	?	nt	i
CCN(CC)CCNC(=O)c1ccc2c(c1)NC(=O)C(CS(=O)(=O)Cc1ccc(F)cc1Cl)N2 (stereo unspecified)	?	nt	i	18µM*	nt	i
COc1ccc2[nH]c3c(c2c1)CCN1C(=O)C(CC(=O)NCC24CC5CC(CC(C5)C2)C4)C[C@H](C(=O)N2CCOCC2)[C@@]31C (stereo partly specified)	?	0%	i	?	-15%	i
c1ccc(CCNc2c3c(nc4ncnn24)CCC3)cc1	?	2%	12µM*	?	-6%	i
O=C(COC(=O)/C=C/c1cccc(Cl)c1)Nc1cccc(S(=O)(=O)NC2=NCCC2)c1	8%	2%	i	-20%	1%	i
CCN1C(=O)N(c2cccc3ccccc23)C(C)=CC1(C)C	23µM*	3%	i	?	4%	i
CN(C)S(=O)(=O)c1ccc2c(c1)nnn2CCNC(=O)Nc1ccc(Br)cc1	-12%	nt	i	0%	nt	i
Cc1cc(-c2n[nH]c(=S)n2/N=C/c2ccc(Cl)c([N+](=O)[O-])c2)n[nH]1	?	6.5µM*	i	?	4.6µM*	?
Cc1nn2c(=O)cc(COC(=O)Cc3ccccc3)nc2s1	-6%	nt	i	1%	nt	i
COCCNC(=O)c1sc2ncccc2c1-n1c(C)ccc1C	?	nt	i	18µM*	nt	i
CO[C@@H]1[C@@H](O[C@@H]2O[C@H](C)[C@@H](O[C@H]3C[C@@](C)(O)[C@@H](OC(=O)CC(C)C)[C@H](C)O3)[C@H](N(C)C)[C@H]2O)[C@@H](CC=O)C[C@@H](C)[C@@H](O)/C=C/C=C/C[C@@H](C)OC(=O)C[C@H]1O	6µM*	nt	nt	6.7µM*	nt	nt
CCOC1=C2[C@@H](CN(S(=O)(=O)c3ccc(C)cc3)[C@H]2c2cccc3ccccc23)[C@H]2C(=O)NC(=O)[C@H]2C1	?	-3%	i	?	-11%	i
Cc1nn(-c2ccc(N3CCOCC3)nn2)c(C)c1CCC(=O)Nc1ccc(F)cc1	16µM*	7%	i	-4%	3%	i
CC(C)n1nc(C(=O)Nc2nnc(SCc3c(Cl)cccc3Cl)s2)c2ccccc2c1=O	?	-16%	i	10µM*	0%	i
COc1cc(/C=N/NC2=NC(C)(C)Cc3ccccc32)cc(OC)c1OC	21µM*	17%	i	?	-1%	?
CSc1ccc(S(=O)(=O)Nc2ccc3c4c(cccc24)CC3)cc1	?	?	15µM*	?	?	18µM*
SMILES	TDP1 cell noCPT	HT1080-NT tox	KB-V1 MDR tox	TDP1 cell CPT	HT1080 IDH1KD tx	KB-3-1 tox
CN1/C(=C/C=C/c2n(C)c3cc([N+](=O)[O-])c([N+](=O)[O-])cc3[n+]2C)C(C)(C)c2ccccc21	3.7µM*	?	i	?	?	i
Cc1ccc(C)c(-c2nnc(NC(=O)c3ccc([N+](=O)[O-])o3)o2)c1	15µM*	?	i	15µM*	?	?
COc1ccc(OC)c(-c2ccnc(-n3ncc(C(=O)N4CCN(CCO)CC4)c3C3CC3)n2)c1	-18%	nt	nt	18%	nt	nt
Cc1cnc(NC(=O)C2(C)CCN2C(=O)C(C)C)s1 (stereo unspecified)	-8%	14%	i	2%	?	i
Cc1ccc(-n2c(Cc3cccn3C)nnc2SCC(=O)NCc2ccc3c(c2)OCO3)cc1	-25%	7%	15µM*	-20%	-2%	?
COc1ccnc(NCc2cccnc2)c1C#N	29µM*	8%	i	3%	10%	i
CCN1C(=O)c2ccccc2Sc2ccc(C(=O)NC(C)C)cc21	0%	4%	i	1%	9%	i
O=C(/C=C/c1ccc(F)cc1)N1CCN(S(=O)(=O)/C=C/c2ccccc2)CC1	-7%	-1%	i	3%	-6%	i
C/C(=N\Nc1nc2ccccc2nc1C)c1ccccc1O	0.092µM*	-13%	i	0.13µM*	?	i
O=C1c2cccc3c(N4CCOCC4)c([N+](=O)[O-])cc(c23)C(=O)N1c1cccc2ccccc12	18µM*	-15%	i	12µM*	0%	?
COc1ccccc1-c1cccc([C@@H]2C[C@H]3[C@H](CON3C)CN2C(C)=O)c1	-3%	11%	i	14%	7%	i
COc1ccc(C(NC(=O)/C=C/c2ccco2)c2ccc(OC)c(OC)c2)cc1OC	2%	8%	i	-11%	8%	i

High-throughput results: PubChem, National Center for Advancing Translational Sciences (NCATS)
